This note sets out measurements from PubChem BioAssay (EPA / NIEHS).

The source made the active and inactive calls. The calls were made as follows: active = hit-call score of the fitted dose curve at least 0.9, where 1 is the maximum; inactive = score below 0.9.

The assay in a line: ATG_CRE_CIS: Attagene CIS-FACTORIAL HepG2 Assay for human cAMP Responsive Element (CRE) binding protein 3 (AID 2282926). Conditions: HepG2 CRE cis-reporter, Attagene multiplexed mRNA; actives raise or lower the signal. As to the method: ATG_CIS is a cell-based, multiplexed-readout assay that uses HepG2, a human liver cell line, with measurements taken at 24 hours after chemical dosing in a 24-well plate.ATG_CRE_CIS is one of 52 assay component(s) measured or calculated from the ATG_CIS assay. It is designed to make measurements of mRNA induction, a form of inducible reporter, as detected with fluorescence intensity signals by Reverse transcription polymerase chain reaction (RT-PCR) and Capillary electrophoresis technology.Data from the assay component ATG_CRE_CIS was analyzed into 1 assay endpoint. This assay endpoint, ATG_CRE_CIS, was analyzed with bidirectional fitting relative to DMSO as the negative control and baseline of activity. Using a type of inducible reporter, measures of mRNA for gain or loss-of-signal activity can be used to understand the reporter gene at the transcription factor-level as they relate to the gene CREB3. Furthermore, this assay endpoint can be referred to as a primary readout, because this assay has produced multiple assay endpoints where this one serves a reporter gene function. To generalize the intended target to other relatable targets, this assay endpoint is annotated to the dna binding intended target family, where the subfamily is basic leucine zipper.
Human liver HepG2 cells are transiently transfected with multiple reporter transcription units (MRTUs) in 6-well plates using FuGene 6 reagent (Roche; 3 ml FuGene/1 mg DNA). The MRTU constructs are regulated by a cis-regulating element (promoter). […] A major difference between the CIS and TRANS system is that in CIS activities of endogenous TFs are measured, whereas the TRANS assay evaluates changes in activities of exogenous, chimeric NR-Gal4 proteins. […] At the end of 24 hour incubation, total RNA was isolated using TriZol reagent (Invitrogen). The isolated RNA is then reverse-transcribed using oligo(dT) primer and Mo-MLV reverse transcriptase (Invitrogen) with DNAse I (Ambion) treatment for 30 min. The one-tenth of the produced cDNA was amplified by PCR using Taq DNA polymerase (Invitrogen) and two reporter sequence-specific primers. The PCR products were fluorescently labeled by primer extension with 6-arboxyfluorescein (6-FAM) 5'-labeled reporter sequence-specific primer (2 min at 95 C, 20 s at 68 C and 10 min at 72 C) and these products were digested with 5U of HpaI (New England Biolabs) for 2h at 37 C. The fragments were purified using Qiaquick PCR columns (Qiagen), analyzed on an ABI 3130xL genetic analyzer (Applied Biosystems) with peak positions identified by using a set of X-rhodamine (ROX)-labeled MapMarker1000 molecular weight standards (BioVentures). The raw capillary electrophoresis data was processed using Attagraph software (Attagene).
Turning to `O=S1(=O)OC(c2ccc(O)cc2)(c2ccc(O)cc2)c2ccccc21`, the call was inactive.

Consider `COC(=O)/C=C\C(=O)O`, for which the outcome was inactive.

As for `CCCCCCOC(=O)C(C)CC` (stereo not given), the compound was called inactive.

Take `C1=CCCC1`: the compound was classed as inactive.

Consider `[Cl][Bi]([Cl])([c]1ccccc1)([c]1ccccc1)[c]1ccccc1`, for which the AC50 (in general, the concentration giving half of the maximal activity seen) was 6.38 µM (active).

With `CCCOC(=O)CCCCC(=O)OCCC`, the compound was called inactive.

`O=Nc1ccc(O)cc1`: the compound was called inactive.

Regarding `O=C1CCCCCCCCCCC(=O)OCCO1`, the compound was called inactive.

For `COc1cc(NC(=O)CC(C)=O)c(OC)cc1Cl`, the result was inactive.

As to `CCCCCCCC/C=C\CCCCCCCC(=O)O`, the result was inactive.

Consider `CC(=O)c1ccc2c(c1)CCCC2`, for which the call was inactive.

`COCCOCCOCCOCCOC`: the result was inactive.

`CCOC(=O)Cc1cccc2ccccc12`: the compound was called inactive.

With `O=C1C=CC(=O)O1`, the call was inactive.

`CCCCCCCC[N+](C)(CCCCCCCC)CCCCCCCC`: the compound was classed as inactive.

Consider `OCCN(CCO)c1ccccc1`, for which the call was inactive.

In the case of `NCCCN1CCN(CCCN)CC1`, the compound was classed as inactive.

In the case of `[Cl][In]([Cl])[Cl]`, the call was inactive.

Take `N=c1ccn2c(n1)O[C@H]1[C@H](O)[C@@H](CO)O[C@H]12`: the call was inactive.

`c1ccc2c(c1)ccc1cc3c(ccc4ccccc43)cc12`: the result was inactive.

For `CCCCCCCCCCCCCCCCCC#N`, the compound was called inactive.

For the compound `O=C(c1ccc(O)cc1)c1ccc(O)cc1O`, the outcome was inactive.

Turning to `O=C(Cl)c1cc(C(=O)Cl)cc(C(=O)Cl)c1`, the outcome was inactive.

`CC(=O)C=CC1C(C)=CCC(C)C1(C)C` (stereo not given): the compound was called inactive.

`O=CC1CC1`: the outcome was inactive.

In the case of `CCO[Si](CCCN=C=O)(OCC)OCC`, the outcome was inactive.

Take `CCCCCCCC(C)=O`: the outcome was inactive.

In the case of `O=C(O)CC(C(=O)O)C(CC(=O)O)C(=O)O` (stereo not given), the result was inactive.

As for `NC(=O)N=NC(N)=O`, the result was inactive.

Turning to `O=c1[nH]nc(-c2ccc([N+](=O)[O-])o2)o1`, the outcome was inactive.

Regarding `COCCCOCCCOC`, the result was inactive.

`O=C(Oc1ccccc1)c1ccc2ccccc2c1O`: the call was inactive.

As for `Oc1ccc(Cl)cc1Cc1cc(Cl)ccc1O`, the AC50 is 3.51 µM (active).

Take `CCCCCCCCc1ccc(Nc2ccc(CCCCCCCC)cc2)cc1`: the outcome was inactive.

With `CCCCCC/C=C\CCCCCCCC(=O)O`, the AC50 was 34.7 µM (active).

With `COC(=O)c1sccc1S(N)(=O)=O`, the call was inactive.

As for `CC1(C)S[C@@H]2[C@H](NC(=O)COc3ccccc3)C(=O)N2[C@H]1C(=O)O`, the outcome was inactive.

As to `Cc1ccc(C2OC[C@@H]3OC(c4ccc(C)cc4)O[C@H]([C@H](O)CO)[C@@H]3O2)cc1` (stereo not given in full), the compound was called inactive.

Take `CCCCC/C=C\C/C=C\CCCCCCCC(=O)OC`: the call was inactive.

As for `[Cl][Nd]([Cl])[Cl]`, the call was inactive.
